Test results reported in ChEMBL document CHEMBL1961873, “Compounds: GSK PKIS; Assays: Nanosyn kinase panel” (2012).

How the values were obtained:
[1] = molecular target: Protein kinase C gamma type (Homo sapiens) (UniProt P05129); conditions: at 1 µM;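 also: each value is an averaged percent inhibition of the enzyme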
[2] = molecular target: T1, Protein kinase C iota type (Homo sapiens) (UniProt P41743); conditions: at 0.1 µM
T1 sequence (whole entry): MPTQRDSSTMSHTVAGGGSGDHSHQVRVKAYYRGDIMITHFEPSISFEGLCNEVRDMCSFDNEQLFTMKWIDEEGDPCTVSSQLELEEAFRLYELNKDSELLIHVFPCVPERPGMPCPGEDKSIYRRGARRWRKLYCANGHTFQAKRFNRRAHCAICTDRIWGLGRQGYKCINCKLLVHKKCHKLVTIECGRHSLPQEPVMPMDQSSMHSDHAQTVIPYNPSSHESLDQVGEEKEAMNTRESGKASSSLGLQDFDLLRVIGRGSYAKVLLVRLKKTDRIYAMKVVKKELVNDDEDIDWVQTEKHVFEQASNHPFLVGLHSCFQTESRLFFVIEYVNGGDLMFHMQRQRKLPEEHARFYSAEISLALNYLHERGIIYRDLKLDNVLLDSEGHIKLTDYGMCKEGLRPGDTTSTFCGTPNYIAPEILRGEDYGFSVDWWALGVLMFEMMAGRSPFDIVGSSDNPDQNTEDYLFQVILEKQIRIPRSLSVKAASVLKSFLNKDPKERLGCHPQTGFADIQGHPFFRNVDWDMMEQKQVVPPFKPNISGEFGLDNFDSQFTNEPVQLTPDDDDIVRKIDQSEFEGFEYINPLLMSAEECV

[3] = molecular target: T1, Protein kinase C iota type (Homo sapiens); conditions: at 1 µM
[4] = molecular target: Protein kinase C theta type (Homo sapiens) (UniProt Q04759); conditions: at 0.1 µM
[5] = molecular target: Protein kinase C theta type (Homo sapiens) (UniProt Q04759); conditions: at 1 µM
[6] = molecular target: Protein kinase C beta type (Homo sapiens) (UniProt P05771); conditions: at 0.1 µM
[7] = molecular target: Protein kinase C beta type (Homo sapiens) (UniProt P05771); conditions: at 1 µM
[8] = molecular target: T2, Serine/threonine-protein kinase D1 (Homo sapiens) (UniProt Q15139); conditions: at 0.1 µM
T2 sequence (whole entry): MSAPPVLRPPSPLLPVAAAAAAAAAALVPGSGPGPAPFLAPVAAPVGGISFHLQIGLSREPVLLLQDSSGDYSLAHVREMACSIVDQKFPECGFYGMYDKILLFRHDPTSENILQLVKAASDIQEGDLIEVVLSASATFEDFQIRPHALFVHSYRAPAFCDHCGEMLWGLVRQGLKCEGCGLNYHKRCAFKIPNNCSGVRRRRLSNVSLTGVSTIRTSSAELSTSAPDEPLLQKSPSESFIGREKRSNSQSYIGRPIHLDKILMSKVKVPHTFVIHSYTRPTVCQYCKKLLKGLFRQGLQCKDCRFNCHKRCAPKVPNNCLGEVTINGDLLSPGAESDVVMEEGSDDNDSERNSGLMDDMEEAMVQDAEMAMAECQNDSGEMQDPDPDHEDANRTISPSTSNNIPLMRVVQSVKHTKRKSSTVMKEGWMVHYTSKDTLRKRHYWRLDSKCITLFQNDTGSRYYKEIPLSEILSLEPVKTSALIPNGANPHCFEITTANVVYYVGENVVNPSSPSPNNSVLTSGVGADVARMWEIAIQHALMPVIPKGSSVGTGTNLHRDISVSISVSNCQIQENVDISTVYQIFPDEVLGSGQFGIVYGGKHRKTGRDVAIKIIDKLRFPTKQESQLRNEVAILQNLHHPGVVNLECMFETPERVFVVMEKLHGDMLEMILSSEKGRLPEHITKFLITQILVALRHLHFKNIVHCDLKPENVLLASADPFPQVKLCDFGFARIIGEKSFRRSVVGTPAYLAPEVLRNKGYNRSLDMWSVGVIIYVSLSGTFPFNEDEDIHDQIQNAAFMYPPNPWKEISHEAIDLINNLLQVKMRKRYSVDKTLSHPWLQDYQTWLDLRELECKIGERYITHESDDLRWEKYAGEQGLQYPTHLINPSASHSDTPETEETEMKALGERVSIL

[9] = molecular target: T2, Serine/threonine-protein kinase D1 (Homo sapiens); conditions: at 1 µM
[10] = molecular target: T3, Serine/threonine-protein kinase D2 (Homo sapiens) (UniProt Q9BZL6); conditions: at 0.1 µM
T3 sequence (whole entry): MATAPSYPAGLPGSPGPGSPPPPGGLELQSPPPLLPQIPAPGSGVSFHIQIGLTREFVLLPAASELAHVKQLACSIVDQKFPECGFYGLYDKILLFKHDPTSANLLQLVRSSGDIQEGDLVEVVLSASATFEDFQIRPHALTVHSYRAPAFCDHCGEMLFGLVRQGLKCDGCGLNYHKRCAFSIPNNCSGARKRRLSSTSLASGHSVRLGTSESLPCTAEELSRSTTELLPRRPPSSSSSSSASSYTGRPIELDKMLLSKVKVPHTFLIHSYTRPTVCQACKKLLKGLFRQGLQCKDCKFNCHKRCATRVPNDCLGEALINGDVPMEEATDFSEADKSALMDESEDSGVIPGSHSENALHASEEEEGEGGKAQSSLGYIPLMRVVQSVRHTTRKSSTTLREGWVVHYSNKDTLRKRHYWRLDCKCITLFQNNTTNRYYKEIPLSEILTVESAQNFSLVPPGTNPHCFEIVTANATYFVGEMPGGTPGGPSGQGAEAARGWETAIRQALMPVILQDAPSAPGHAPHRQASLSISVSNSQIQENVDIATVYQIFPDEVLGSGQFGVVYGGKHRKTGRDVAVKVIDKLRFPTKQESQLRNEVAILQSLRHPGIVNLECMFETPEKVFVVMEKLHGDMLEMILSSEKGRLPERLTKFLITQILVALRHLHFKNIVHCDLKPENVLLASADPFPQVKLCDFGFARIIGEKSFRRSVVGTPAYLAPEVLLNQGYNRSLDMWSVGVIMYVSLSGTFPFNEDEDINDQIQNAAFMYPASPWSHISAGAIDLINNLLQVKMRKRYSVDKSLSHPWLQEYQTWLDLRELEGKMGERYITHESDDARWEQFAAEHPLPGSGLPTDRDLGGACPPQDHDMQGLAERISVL

[11] = molecular target: T3, Serine/threonine-protein kinase D2 (Homo sapiens); conditions: at 1 µM
[12] = molecular target: T4, Serine/threonine-protein kinase D3 (Homo sapiens) (UniProt O94806); conditions: at 0.1 µM
T4 sequence (whole entry): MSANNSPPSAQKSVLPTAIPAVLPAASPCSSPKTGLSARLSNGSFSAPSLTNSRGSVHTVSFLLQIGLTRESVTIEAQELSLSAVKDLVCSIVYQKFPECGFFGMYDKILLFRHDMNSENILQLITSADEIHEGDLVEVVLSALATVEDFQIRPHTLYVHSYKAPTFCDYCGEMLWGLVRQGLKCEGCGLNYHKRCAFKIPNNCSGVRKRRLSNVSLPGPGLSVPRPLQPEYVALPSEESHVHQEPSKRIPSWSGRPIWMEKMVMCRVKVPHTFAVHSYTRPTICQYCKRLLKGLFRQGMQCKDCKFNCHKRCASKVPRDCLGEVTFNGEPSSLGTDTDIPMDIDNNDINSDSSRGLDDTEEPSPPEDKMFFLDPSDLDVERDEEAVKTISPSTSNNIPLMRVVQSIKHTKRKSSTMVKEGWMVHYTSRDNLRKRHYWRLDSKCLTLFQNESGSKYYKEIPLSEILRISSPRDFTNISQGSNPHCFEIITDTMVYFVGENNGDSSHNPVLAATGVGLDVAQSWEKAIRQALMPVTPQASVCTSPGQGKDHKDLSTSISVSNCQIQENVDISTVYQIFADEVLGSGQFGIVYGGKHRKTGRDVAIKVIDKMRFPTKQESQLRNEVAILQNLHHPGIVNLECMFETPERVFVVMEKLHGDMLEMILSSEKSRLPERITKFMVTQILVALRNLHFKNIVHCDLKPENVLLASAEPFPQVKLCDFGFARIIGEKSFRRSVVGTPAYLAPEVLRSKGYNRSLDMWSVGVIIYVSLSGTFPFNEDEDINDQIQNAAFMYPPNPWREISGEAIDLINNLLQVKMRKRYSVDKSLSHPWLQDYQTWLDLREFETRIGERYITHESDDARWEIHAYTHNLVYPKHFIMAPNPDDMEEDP

[13] = molecular target: T4, Serine/threonine-protein kinase D3 (Homo sapiens); conditions: at 1 µM
[14] = molecular target: T5, cGMP-dependent protein kinase 1 (Homo sapiens) (UniProt Q13976); conditions: at 0.1 µM
T5 sequence (whole entry): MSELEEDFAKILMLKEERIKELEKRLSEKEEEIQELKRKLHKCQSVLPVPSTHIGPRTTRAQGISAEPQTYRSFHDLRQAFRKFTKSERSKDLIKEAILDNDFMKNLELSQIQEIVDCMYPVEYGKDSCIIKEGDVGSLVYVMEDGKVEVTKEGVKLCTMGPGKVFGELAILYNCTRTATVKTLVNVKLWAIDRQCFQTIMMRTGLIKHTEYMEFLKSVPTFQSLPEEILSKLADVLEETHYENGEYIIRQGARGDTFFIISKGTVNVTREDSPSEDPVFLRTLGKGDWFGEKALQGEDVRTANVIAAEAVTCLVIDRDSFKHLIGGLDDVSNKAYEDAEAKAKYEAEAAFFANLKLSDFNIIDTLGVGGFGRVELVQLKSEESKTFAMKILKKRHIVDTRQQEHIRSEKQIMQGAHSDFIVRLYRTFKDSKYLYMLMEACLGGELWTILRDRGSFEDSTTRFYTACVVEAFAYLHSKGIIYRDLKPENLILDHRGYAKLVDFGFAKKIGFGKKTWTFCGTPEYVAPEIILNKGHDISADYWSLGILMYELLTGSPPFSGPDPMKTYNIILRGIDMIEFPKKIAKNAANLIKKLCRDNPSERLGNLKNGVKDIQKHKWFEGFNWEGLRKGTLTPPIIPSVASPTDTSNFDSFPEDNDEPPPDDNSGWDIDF

[15] = molecular target: T5, cGMP-dependent protein kinase 1 (Homo sapiens); conditions: at 1 µM
[16] = molecular target: T6, cGMP-dependent protein kinase 2 (Homo sapiens) (UniProt Q13237); conditions: at 0.1 µM
T6 sequence (whole entry): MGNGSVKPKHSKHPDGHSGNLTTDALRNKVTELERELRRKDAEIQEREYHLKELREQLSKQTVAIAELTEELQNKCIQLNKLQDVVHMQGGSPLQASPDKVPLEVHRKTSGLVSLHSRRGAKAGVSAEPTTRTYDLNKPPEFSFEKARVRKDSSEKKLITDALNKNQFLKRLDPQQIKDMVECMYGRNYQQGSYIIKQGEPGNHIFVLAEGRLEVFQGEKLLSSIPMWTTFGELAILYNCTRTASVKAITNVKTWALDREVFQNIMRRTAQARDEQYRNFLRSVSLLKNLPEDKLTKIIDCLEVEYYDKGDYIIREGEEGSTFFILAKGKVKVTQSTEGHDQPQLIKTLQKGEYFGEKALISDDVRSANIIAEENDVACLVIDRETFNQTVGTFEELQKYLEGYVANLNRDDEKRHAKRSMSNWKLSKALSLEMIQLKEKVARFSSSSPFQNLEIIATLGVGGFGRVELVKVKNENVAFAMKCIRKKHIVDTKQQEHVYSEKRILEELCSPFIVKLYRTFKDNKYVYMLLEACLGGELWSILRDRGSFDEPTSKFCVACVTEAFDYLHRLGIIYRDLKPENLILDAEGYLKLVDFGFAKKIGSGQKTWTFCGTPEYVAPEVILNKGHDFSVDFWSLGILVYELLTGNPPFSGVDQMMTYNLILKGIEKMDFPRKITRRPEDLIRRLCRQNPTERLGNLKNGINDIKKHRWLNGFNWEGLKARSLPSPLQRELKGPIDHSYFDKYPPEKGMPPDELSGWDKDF

[17] = molecular target: T6, cGMP-dependent protein kinase 2 (Homo sapiens); conditions: at 1 µM
[18] = molecular target: T7, cAMP-dependent protein kinase catalytic subunit PRKX (Homo sapiens) (UniProt P51817); conditions: at 0.1 µM
T7 sequence (whole entry): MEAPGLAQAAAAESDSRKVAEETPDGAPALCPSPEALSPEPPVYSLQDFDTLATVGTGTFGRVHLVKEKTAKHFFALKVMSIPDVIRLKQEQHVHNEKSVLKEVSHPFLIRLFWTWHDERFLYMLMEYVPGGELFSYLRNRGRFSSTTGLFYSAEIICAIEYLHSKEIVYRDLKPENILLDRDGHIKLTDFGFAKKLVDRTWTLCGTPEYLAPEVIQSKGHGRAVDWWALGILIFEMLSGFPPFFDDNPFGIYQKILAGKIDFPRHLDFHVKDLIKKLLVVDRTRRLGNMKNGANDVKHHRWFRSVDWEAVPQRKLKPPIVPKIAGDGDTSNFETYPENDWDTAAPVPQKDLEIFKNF

[19] = molecular target: T7, cAMP-dependent protein kinase catalytic subunit PRKX (Homo sapiens); conditions: at 1 µM
[20] = molecular target: Rho-associated protein kinase 1 (Homo sapiens) (UniProt Q13464); conditions: at 0.1 µM;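 also: values are mean percent inhibition of ROCK1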
Rho-associated protein kinase 1 (Homo sapiens), sequence (Q13464 2-1354 limits assumed): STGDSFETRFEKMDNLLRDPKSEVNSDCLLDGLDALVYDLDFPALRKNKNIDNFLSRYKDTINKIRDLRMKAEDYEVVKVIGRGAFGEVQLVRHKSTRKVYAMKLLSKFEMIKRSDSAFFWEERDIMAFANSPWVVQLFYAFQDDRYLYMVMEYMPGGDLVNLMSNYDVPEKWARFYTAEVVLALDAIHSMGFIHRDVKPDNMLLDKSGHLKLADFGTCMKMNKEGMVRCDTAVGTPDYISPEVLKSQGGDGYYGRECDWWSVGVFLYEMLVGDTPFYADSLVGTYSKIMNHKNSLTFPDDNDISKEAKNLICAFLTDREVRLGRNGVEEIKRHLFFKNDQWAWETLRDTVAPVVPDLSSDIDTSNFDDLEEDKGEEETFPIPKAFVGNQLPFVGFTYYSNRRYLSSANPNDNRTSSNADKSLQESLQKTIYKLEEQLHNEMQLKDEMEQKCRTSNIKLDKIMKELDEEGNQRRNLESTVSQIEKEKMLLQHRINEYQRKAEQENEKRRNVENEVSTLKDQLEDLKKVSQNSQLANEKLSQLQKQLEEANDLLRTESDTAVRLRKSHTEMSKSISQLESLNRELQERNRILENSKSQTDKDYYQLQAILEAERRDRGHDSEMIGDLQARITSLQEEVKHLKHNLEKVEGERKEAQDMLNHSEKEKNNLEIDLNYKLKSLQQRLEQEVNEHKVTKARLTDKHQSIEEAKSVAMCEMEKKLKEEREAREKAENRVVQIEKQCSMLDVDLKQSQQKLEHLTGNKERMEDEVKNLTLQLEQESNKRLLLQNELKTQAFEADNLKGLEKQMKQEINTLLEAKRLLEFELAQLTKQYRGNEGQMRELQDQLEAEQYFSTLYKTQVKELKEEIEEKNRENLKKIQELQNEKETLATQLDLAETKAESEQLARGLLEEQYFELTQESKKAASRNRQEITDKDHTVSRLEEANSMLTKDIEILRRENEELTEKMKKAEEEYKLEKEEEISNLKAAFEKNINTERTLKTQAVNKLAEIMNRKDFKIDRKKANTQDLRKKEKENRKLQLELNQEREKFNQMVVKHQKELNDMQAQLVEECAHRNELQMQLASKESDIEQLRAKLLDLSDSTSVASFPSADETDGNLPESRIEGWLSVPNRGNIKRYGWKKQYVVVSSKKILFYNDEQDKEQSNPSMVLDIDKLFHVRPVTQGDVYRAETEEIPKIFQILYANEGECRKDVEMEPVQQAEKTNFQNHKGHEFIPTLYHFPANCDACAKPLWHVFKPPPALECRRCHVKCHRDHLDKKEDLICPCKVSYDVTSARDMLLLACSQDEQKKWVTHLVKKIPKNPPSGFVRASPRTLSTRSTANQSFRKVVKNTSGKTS

Protein kinase C theta type (Homo sapiens), sequence (Q04759 whole entry, looked up): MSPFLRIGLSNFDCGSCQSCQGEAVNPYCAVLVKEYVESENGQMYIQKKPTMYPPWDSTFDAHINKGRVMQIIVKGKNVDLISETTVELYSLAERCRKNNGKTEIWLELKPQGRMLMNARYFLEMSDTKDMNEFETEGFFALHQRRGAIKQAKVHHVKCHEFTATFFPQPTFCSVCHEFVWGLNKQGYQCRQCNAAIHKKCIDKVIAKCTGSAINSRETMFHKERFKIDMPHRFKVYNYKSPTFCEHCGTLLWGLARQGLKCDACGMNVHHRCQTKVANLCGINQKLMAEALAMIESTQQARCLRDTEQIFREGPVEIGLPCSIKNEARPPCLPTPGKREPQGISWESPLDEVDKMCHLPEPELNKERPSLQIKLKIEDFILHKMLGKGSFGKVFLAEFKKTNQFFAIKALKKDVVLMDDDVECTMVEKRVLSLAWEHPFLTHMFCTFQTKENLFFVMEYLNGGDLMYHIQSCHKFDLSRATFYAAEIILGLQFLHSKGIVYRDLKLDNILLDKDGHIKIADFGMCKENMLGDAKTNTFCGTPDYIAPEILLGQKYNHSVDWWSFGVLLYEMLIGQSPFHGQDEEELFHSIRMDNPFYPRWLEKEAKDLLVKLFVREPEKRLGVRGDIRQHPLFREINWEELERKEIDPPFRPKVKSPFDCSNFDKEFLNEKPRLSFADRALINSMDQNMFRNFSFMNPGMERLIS
Protein kinase C beta type (Homo sapiens), sequence (P05771 2-671 limits assumed): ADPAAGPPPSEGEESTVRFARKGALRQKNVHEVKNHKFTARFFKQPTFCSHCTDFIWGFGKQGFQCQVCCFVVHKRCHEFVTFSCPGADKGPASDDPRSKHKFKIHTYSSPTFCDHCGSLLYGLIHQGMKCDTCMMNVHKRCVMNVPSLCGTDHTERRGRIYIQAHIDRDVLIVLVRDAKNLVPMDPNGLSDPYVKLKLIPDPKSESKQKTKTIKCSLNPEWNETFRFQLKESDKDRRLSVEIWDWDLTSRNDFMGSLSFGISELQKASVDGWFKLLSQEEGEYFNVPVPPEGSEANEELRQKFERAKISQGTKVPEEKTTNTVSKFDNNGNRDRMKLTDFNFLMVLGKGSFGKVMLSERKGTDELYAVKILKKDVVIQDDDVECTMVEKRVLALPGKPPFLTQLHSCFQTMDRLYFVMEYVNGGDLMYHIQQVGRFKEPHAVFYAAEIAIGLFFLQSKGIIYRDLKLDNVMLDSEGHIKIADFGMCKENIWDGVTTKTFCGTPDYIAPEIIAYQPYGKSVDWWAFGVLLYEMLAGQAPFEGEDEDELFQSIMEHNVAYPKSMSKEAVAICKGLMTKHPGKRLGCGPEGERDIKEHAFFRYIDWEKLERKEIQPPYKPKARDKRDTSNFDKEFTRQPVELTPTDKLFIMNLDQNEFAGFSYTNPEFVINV

Work on `NS(=O)(=O)c1ccc(Nc2cc(-c3cccc(O)c3)n[nH]2)cc1` yielded an inhibition [1] of 5.97%, an inhibition [2] of 2.37% and an inhibition [3] of 3.83%. For the same molecule, the inhibition [4] was 3.09%, the inhibition [5] was 3.2% and the inhibition [6] was 1.35%. It also gave an inhibition [7] of 3.75%, an inhibition [8] of 4.8% and an inhibition [9] of 11.4%. It also gave an inhibition [10] of 5.45%, an inhibition [11] of 7.41% and an inhibition [12] of 6.55%. For the same molecule, the inhibition [13] was 8.42%, the inhibition [14] was 5.01% and the inhibition [15] was 5.23%. For the same molecule, the inhibition [16] was 3.66%, the inhibition [17] was 5.03% and the inhibition [18] was 3.04%. For the same molecule, the inhibition [19] was 2.25% and the inhibition [20] was 1.47%.
